PubChem BioAssay (NCATS)
A number with no mark means an inactive call. Records with an inconclusive call do not appear. Where a call stands in place of a potency, no number is given. Active and inactive are the calls of the source. Calls come from the whole dose curve; as a rule, active = well fitted curve in the direction sought with a large enough effect; inconclusive = small, poorly fitted or top-dose-only effect, or another doubt; inactive = no such curve, though single readings can be large; an effect the other way counts as inactive or inconclusive.

Tests used:
[1] = tested on: Zika virus NS2B-NS3 protease (linked construct); experiment: Primary screen NINDS Rhodamine qHTS for Zika virus inhibitors (AID 1347160); note: nearly all actives have a fitted effect of over 55% in size; note: potency is the fitted concentration of half-maximal effect
In short: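 Single-chain NS2B-NS3 protease, 25 nM, pH 8.0; compounds preincubated 15 min. Activity: Rhodamine110 release from 1.5 microM substrate over 15 min, room temperature, data fitted to 4-parameter Hill.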

[2] = HPAF-II Cancer Cell Toxicity qHTS against the NCATS CANVASS Library (AID 1347346); note: nearly all actives have a fitted effect of over 55% in size; note: potency is the fitted concentration of half-maximal effect; for activity change, negative = cytotoxicity: series mostly up to about 38 µM
In short: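 1000 HPAF-II cells/well; 4 h pre-incubation; 11-pnt compound titration; 72 h, 37 degrees C/5% CO2; CellTiter-Glo, 15 min RT; luminescence read.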

[3] = U-118MG Cancer Cell Toxicity qHTS against the NCATS CANVASS Library (AID 1347351); note: potency is the fitted concentration of half-maximal effect; for activity change, negative = cytotoxicity: series mostly up to about 38 µM
In short: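 Step one: seed 1000 cells per well. Step two: incubate 4 h. Step three: add test compounds in 11 concentrations. Step four: culture 72 h, then add CellTiter-Glo and record luminescence after 15min.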

[4] = COV-362 Cancer Cell Toxicity qHTS against the NCATS CANVASS Library (AID 1347352); note: series mostly up to about 38 µM
In short: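 1000 cells/well, 4 h pre-incubation 37 °C/5% CO2; 11-pnt titration; 72 h; CellTiter-Glo 15 min RT, luminescence.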

[5] = HPAF-II 24hr Apoptosis Induction qHTS against the NCATS CANVASS Library (AID 1347356)
In short: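 500 HPAF-II cells/well; compounds in 11-pnt qHTS; 24 h, 37 C/5% CO2; Caspase-Glo 3/7 added, 15 min RT dark; luminescence read. Doxorubicin control.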

[6] = HEK293 18hr Apoptosis Induction qHTS against the NCATS CANVASS Library (AID 1347357)
In short: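 HEK293 cells (500/well, DMEM + 10% FBS) treated with an 11-point series for 18 h at 37 degrees C. Caspase-3/7 activity read by Caspase-Glo luminescence after 15 min at room temperature.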

[7] = HEK293 24hr Apoptosis Induction qHTS against the NCATS CANVASS Library (AID 1347359)
In short: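 HEK293 cells (500/well, DMEM + 10% FBS) were exposed to compounds in an 11-point series for 24 hours at 37 degrees C, then caspase-3/7 activity was read by Caspase-Glo DEVD luciferase luminescence after 15 min.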

[8] = HEK293 12hr Apoptosis Induction qHTS against the NCATS CANVASS Library (AID 1347361)
In short: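 HEK293 cells (500/well) were exposed to an 11-point qHTS concentration series for 12 hours at 37 degrees C. Caspase-3/7 activity was then read by DEVD-substrate luciferase luminescence after 15 min at room temperature.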

[9] = target: Luciferin 4-monooxygenase (Photinus pyralis) (UniProt P08659); experiment: Firefly luciferase counterscreen qHTS: Assay Interference Panel against the NCATS CANVASS Library (AID 1347363); note: series mostly up to about 57 µM
In short: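 Purified P. pyralis luciferase was added to compounds (11-point series) preincubated 15 min at room temperature with substrate containing 0.013 mM D-luciferin and 0.013 mM ATP; luminescence was read after 5 min.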

[10] = KB-3-1 Cancer Cell Toxicity qHTS against the NCATS CANVASS Library (AID 1347366); note: nearly all actives have a fitted effect of over 75% in size; for activity change, negative = cytotoxicity: series mostly up to about 46 µM
In short: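 KB-3-1 cells (500/well) in DMEM with 10% FBS were exposed to compounds for 72 h at 37C. Viability was read by CellTiter-Glo luminescence.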

[11] = qHTS for ATAD5 Agonist screened against the NCATS CANVASS Library (AID 1347367);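 note: luciferase reporter driven by ATAD5 which rises upon DNA damage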
In short: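 Luciferase reporter under ATAD5 control, stably integrated in HEK293T cells (2000/well). Compounds (11 points) incubated 16 h at 37C; viability read first by CellTiter-Fluor, then luminescence reporting ATAD5 activation. MMS positive control.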

[12] = MCF7 Cancer Cell Toxicity qHTS against the NCATS CANVASS Library (AID 1347369); note: potency is the fitted concentration of half-maximal effect; for activity change, negative = cytotoxicity: series mostly up to about 46 µM
In short: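 MCF7 cells (500/well) were exposed 72 h at 37 °C to compounds in an 11-point series. Viability was read as ATP content by CellTiterGlo luminescence.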

[13] = qHTS for ATAD5 Antagonist screened against the NCATS CANVASS Library (AID 1347370); note: nearly all actives have a fitted effect of over 65% in size; note: potency is the fitted concentration of half-maximal effect;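 for activity change, negative = inhibition: HEK293T cells carrying an ATAD5 luciferase reporter co-treated with 10 µM 5-fluorouridine; series mostly up to about 46 µM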
In short: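 HEK293T-ATAD5 luc reporter, 2000 cells/well; 5hr attach; cpd + 10 uM 5-FUrd; 16hr 37C, 5% CO2. Readouts: CellTiter-Fluor fluorescence (1hr), then Amplite luciferase luminescence (30min RT).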

[14] = J3T Cancer Cell Toxicity qHTS against the NCATS CANVASS Library (AID 1347371); note: potency is the fitted concentration of half-maximal effect;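 for activity change, negative = cytotoxicity: J3T is a canine glioma cancer cell line seeded at 500 cells per well; series mostly up to about 46 µM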
In short: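 Dog glioma J3T, 500 cells/well; cpd 11-pt qHTS; 72 hr, 37C/5% CO2; CellTiterGlo ATP luminescence readout.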

[15] = target: Nuclear receptor subfamily 1 group I member 3 (Homo sapiens) (UniProt Q14994); experiment: qHTS for Constitutive Androstane Receptor (CAR) Agonist screened against the NCATS CANVASS Library (AID 1347373);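 note: every well also contained 1.5 µM PK11195 alongside the test compound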
In short: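 Luciferase read-out (ONE-Glo, 30 min RT) of CYP2B6-2.2kb promoter activity in double-stable HepG2-hCAR cells after 24hr compound exposure with 1.5uM PK11195 present; viability measured first by CellTiter-Fluor.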

[16] = 10-beta competent E. coli microbial cell viability qHTS against the NCATS CANVASS Library (AID 1347376); note: series mostly up to about 46 µM
In short: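 Luminescence from BacTiter-Glo ATP detection served as the viability read-out; bacteria (0.2 OD) had been incubated overnight at 37C with pin-transferred compounds at 11 concentrations.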

[17] = qHTS for Inflammasome Signaling Inhibitors: IL-1-beta AlphaLISA screen against the NCATS CANVASS Library (AID 1347379);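 note: human THP-1 cells primed with LPS then triggered with ATP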;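 for activity change, negative = inhibition: secreted IL-1B measured as AlphaLISA emission at 615 nm; lower signal means less IL-1B release which is the wanted effect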;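 for potency: secreted IL-1B measured as AlphaLISA emission at 615 nm; potency is the fitted concentration of half-maximal effect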
In short: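 THP-1, 1 hr compound pre-incubation, then LPS 250 ng/mL + ATP 1.25 mM (final); 16 hr total with compound; IL-1B AlphaLISA, ex 680/em 615 nm; 11-point qHTS, up to 57.5 uM final.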

[18] = Inflammasome Signaling qHTS Counterscreen: IL-1-beta AlphaLISA counterscreen against the NCATS CANVASS Library (AID 1347381);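 note: cell-free check with purified IL-1β in medium and no THP-1 cells; series mostly up to about 57 µM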
In short: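 Here, no cellular stimulation occurs; compounds in an 11-point series meet 4 pg purified IL-1-beta directly. Bead-based AlphaLISA detection follows (1 h acceptor/antibody, then 30 min donor, dark, room temperature), with excitation at 680 nm.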

[19] = Vero-766 cells viability qHTS against the NCATS CANVASS Library: Counterscreen for Zika virus inhibition assay (AID 1347394); note: series mostly up to about 46 µM; nearly all actives have a fitted effect of over 60% in size
In short: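 Vero 766 cells (1000/well), without Zika virus, were exposed to compounds for 72 h at 37C. Viability was measured by CellTiter Glo luminescence. Media-only wells served as 100% inhibition.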

[20] = Viability qHTS for inhibitors of the SERCaMP assay screened against the NCATS CANVASS Library (AID 1347400); note: nearly all actives have a fitted effect of over 70% in size; note: potency is the fitted concentration of half-maximal effect; for activity change, negative = cytotoxicity: series mostly up to about 92 µM
In short: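 CellTiter-Glo luminescence readout after 48 h compound exposure (11-pnt qHTS series) of SH-SY5Y-GLuc SERCaMP MJH297 cells seeded at 1000 cells/well; bortezomib positive control.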

Chain of Luciferin 4-monooxygenase (Photinus pyralis) (P08659 whole entry, looked up): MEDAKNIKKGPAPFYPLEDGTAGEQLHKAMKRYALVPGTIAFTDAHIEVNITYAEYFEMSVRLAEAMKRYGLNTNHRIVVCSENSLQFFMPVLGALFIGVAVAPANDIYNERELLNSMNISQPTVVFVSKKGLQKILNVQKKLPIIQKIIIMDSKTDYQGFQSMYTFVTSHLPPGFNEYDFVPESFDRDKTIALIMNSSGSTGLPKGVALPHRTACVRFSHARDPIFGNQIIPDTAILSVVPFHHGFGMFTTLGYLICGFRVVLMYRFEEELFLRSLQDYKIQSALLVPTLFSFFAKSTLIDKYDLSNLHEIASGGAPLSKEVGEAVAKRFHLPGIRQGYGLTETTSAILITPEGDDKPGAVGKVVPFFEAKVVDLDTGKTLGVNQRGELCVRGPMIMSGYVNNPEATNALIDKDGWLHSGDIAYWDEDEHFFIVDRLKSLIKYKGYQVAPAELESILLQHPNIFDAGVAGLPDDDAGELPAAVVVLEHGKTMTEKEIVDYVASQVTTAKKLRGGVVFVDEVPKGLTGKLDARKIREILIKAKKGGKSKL
Chain of Nuclear receptor subfamily 1 group I member 3 (Homo sapiens) (Q14994 whole entry, looked up): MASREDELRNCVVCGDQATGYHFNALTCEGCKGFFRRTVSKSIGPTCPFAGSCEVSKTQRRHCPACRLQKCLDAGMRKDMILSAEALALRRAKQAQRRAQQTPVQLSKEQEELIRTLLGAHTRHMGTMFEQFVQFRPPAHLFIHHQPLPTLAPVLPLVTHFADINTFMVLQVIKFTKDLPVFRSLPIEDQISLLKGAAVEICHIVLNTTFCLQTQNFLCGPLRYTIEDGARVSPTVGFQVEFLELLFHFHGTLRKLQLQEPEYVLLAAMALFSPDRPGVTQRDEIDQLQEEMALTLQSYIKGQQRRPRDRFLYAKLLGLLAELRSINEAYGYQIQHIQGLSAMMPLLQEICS

Question: With O=C(O)[C@@]12CO[C@@]3(O)C4CCN(CC[C@H]31)[C@H]4c1c2[nH]c2ccccc12 as the compound, how does the Potency [1] read?
Answer: inactive

Question: And the Potency [2]?
Answer: inactive

Question: What about the Potency [3] of the same compound?
Answer: inactive

Question: And the Potency [4]?
Answer: inactive

Question: What about the outcome [5] of the same compound?
Answer: inactive

Question: And the Potency [6]?
Answer: inactive

Question: And the Potency [7]?
Answer: inactive

Question: What about the Potency [8] of the same compound?
Answer: inactive

Question: And the Potency [9]?
Answer: inactive

Question: What about the Potency [10] of the same compound?
Answer: inactive

Question: What about the Potency [11] of the same compound?
Answer: inactive

Question: And the Potency [12]?
Answer: inactive

Question: What about the Potency [13] of the same compound?
Answer: inactive

Question: What about the Potency [14] of the same compound?
Answer: inactive

Question: And the outcome [15]?
Answer: inactive

Question: And the outcome [16]?
Answer: inactive

Question: And the Potency [17]?
Answer: inactive

Question: And the outcome [18]?
Answer: inactive

Question: And the Potency [19]?
Answer: inactive

Question: And the Potency [20]?
Answer: inactive

Question: What does the source list for C=C1C(=O)O[C@H]2C[C@H](C)[C@@H]3CC(=O)C(C)=C3[C@H](O)[C@H]12?
Answer: Potency [1]: inactive; Potency [2]: 13.3 µM (active); Potency [3]: 18.8 µM (active); outcome [5]: inactive; Potency [7]: inactive; Potency [9]: inactive; Potency [11]: inactive; Potency [12]: 18.6 µM (active); Potency [13]: 13.2 µM (active); Potency [14]: 23.5 µM (active); outcome [15]: inactive; outcome [16]: inactive; Potency [17]: 10.9 µM (active); outcome [18]: inactive; Potency [20]: 21.4 µM (active)

Question: What does the source list for COc1ccc([C@@H]2c3cc(OC)c(OC)cc3C(=O)[C@H](C)C2C)cc1OC (some centres undefined)?
Answer: Potency [1]: inactive; activity change, negative = cytotoxicity [2]: 3.84% [at 7.64 µM]; activity change, negative = cytotoxicity [3]: 3.5% [at 7.64 µM]; activity change, negative = cytotoxicity [4]: -1.95% [at 7.64 µM]; caspase activation [5]: 1.81% [at 9.19 µM]; caspase activation [6]: 3.8% [at 9.19 µM]; activation [7]: 3.39% [at 9.19 µM]; caspase activation [8]: 2.92% [at 9.19 µM]; activity change, negative = inhibition [9]: 4.08% [at 11.5 µM]; activity change, negative = cytotoxicity [10]: 8.45% [at 9.19 µM]; activation [11]: -0.416% [at 9.19 µM]; activity change, negative = cytotoxicity [12]: -14.7% [at 9.17 µM]; activity change, negative = inhibition [13]: -23.2% [at 9.19 µM]; outcome [14]: inactive [at 9.19 µM]; activation [15]: 1.07% [at 9.19 µM]; outcome [17]: inactive [at 11.5 µM]; activity change, negative = inhibition [18]: -8.6% [at 11.5 µM]; activity change, negative = cytotoxic [19]: -18.3% [at 9.19 µM]; activity change, negative = cytotoxicity [20]: 9.45% [at 18.4 µM]

Question: Which Potency [1] does the source give for C=C1C(=O)C[C@H]2C[C@@H]1[C@]2(C)CCC=C(C)C here?
Answer: 17.5 µM (active)

Question: What about the Potency [2] of the same compound?
Answer: inactive

Question: And the Potency [3]?
Answer: inactive

Question: And the Potency [4]?
Answer: inactive

Question: What about the outcome [5] of the same compound?
Answer: inactive

Question: What about the Potency [6] of the same compound?
Answer: inactive

Question: And the Potency [7]?
Answer: inactive

Question: And the Potency [8]?
Answer: inactive

Question: What about the Potency [9] of the same compound?
Answer: inactive

Question: What about the Potency [10] of the same compound?
Answer: inactive

Question: And the Potency [11]?
Answer: inactive

Question: And the Potency [12]?
Answer: inactive

Question: And the Potency [13]?
Answer: inactive

Question: What about the Potency [14] of the same compound?
Answer: inactive

Question: What about the outcome [15] of the same compound?
Answer: inactive

Question: And the outcome [16]?
Answer: inactive

Question: What about the Potency [17] of the same compound?
Answer: inactive

Question: And the outcome [18]?
Answer: inactive

Question: And the Potency [19]?
Answer: inactive

Question: What about the Potency [20] of the same compound?
Answer: inactive

Question: Which results are given for C=C1C[C@@]23C=CC(=O)[C@@](C)(CCCC(C)C(=O)O)[C@@H]2C[C@@H]1CC3 (some centres undefined)?
Answer: Potency [1]: 44 µM (active); Potency [2]: inactive; Potency [3]: inactive; Potency [4]: inactive; outcome [5]: inactive; Potency [6]: inactive; Potency [7]: inactive; Potency [8]: inactive; Potency [9]: inactive; Potency [10]: inactive; Potency [11]: inactive; Potency [12]: inactive; Potency [13]: inactive; Potency [14]: inactive; outcome [15]: inactive; outcome [16]: inactive; Potency [17]: inactive; outcome [18]: inactive; Potency [19]: inactive; Potency [20]: inactive

Question: What does the source list for C=C[C@@]1(C)CC[C@@H]([C@H](C)C(=O)/C=C/C(C)C)O1?
Answer: Potency [1]: inactive; Potency [2]: inactive; Potency [3]: inactive; Potency [4]: inactive; outcome [5]: inactive; Potency [6]: inactive; Potency [7]: inactive; Potency [8]: inactive; Potency [9]: inactive; Potency [10]: inactive; Potency [11]: inactive; Potency [12]: inactive; Potency [13]: inactive; Potency [14]: inactive; outcome [15]: inactive; outcome [16]: inactive; Potency [17]: inactive; outcome [18]: inactive; Potency [19]: inactive; Potency [20]: inactive
